From PubChem BioAssay
Calls of active or inactive are those of the source. Unless noted, no rule for the calls is given here.

Tests used:
[1] = system: Wnt5a (protein binding on small-molecule microarray); experiment: Wnt5a binders on small-molecule microarray, primary screen, biophysical, 635/667 nm fluorescence (AID 1142); conditions: 635 nm fluorescence, higher = more signal;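 also: fluorescence read at 667 nm with signal to noise per printed feature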
[2] = cell viability in Huh7 cells, primary screen, cytotoxicity control for HCV replication inhibitor project, CellTiter-Glo luminescence, basal, 48 h (AID 1143); conditions: Huh7 HCV replicon, higher = more signal, called active from +8 up or from −8 down;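 also: Huh7 hepatoma cells carrying a hepatitis C replication reporter with no stimulus; test concentration not given here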
[3] = P. aeruginosa biofilm formation inhibitors, primary screen, PAO1 strain, BacTiter-Glo luminescence, LB-PBS (AID 1144); conditions: 12 h, higher = more signal
[4] = CREB reporter modulators without forskolin, primary screen, cell-based, PC12, CRE-LacZ reporter, unstimulated (AID 1145); conditions: no forskolin, luminescence, 4.5 h, higher = more signal, called active from +8 up or from −8 down
[5] = CREB reporter modulators under forskolin, primary screen, cell-based, PC12, CRE-LacZ reporter, forskolin-stimulated (AID 1146); conditions: luminescence, 4.5 h, higher = more signal, called active from +8 up or from −8 down;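 also: PC12 cells with 6xCRE LacZ reporter stimulated by forskolin 10 µM; beta-galactosidase reporter signal reflecting CREB driven transcription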
[6] = target: Streptavidin (Streptomyces avidinii) (UniProt P22629); experiment: streptavidin binders on small-molecule microarray, primary screen, artefact control for SMM compound annotation, biophysical, 635/667 nm fluorescence (AID 1147); conditions: streptavidin binding, higher = more signal;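 also: signal reflects streptavidin binding to arrayed compounds as a control protein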
[7] = small-molecule binders of probe aInhba, primary screen, biochemical, small-molecule microarray, 635/667 nm fluorescence (AID 1148); conditions: higher = more signal;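 also: score merges 667nm spot fluorescence with signal-to-noise for antibody binding to printed compounds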
Torsin-1A (Homo sapiens) [8] = target: Torsin-1A (Homo sapiens) (UniProt O14656); experiment: torsin A binders from cell lysate, primary screen, small-molecule microarray, wild-type, 635/667 nm (AID 1149); conditions: COS7 hTOR1A-WT lysate, 635 nm fluorescence, higher = more signal
Torsin-1A (Homo sapiens) [9] = target: Torsin-1A (Homo sapiens) (UniProt O14656); experiment: small-molecule binders of mutant TOR1A in lysate, primary screen, cell lysate, small-molecule microarray, COS7 lysate, 635/667 nm fluorescence (AID 1150); conditions: COS7 hTOR1A mutant lysate, 635 nm fluorescence, higher = more signal;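 also: score pools 667 nm emission and signal to noise measuring lysate protein binding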
[10] = system: Sonic hedgehog protein (Shh); experiment: small-molecule binders of Shh protein, primary screen, biochemical, small-molecule microarray, 635/667 nm fluorescence (AID 1151); conditions: small-molecule microarray binding, 635 nm fluorescence; higher = more signal;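 also: Shh protein binding to compounds spotted on small-molecule microarray slides; score combines spot fluorescence intensity with signal-to-noise across triplicate slides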
[11] = E. coli DRC41 culture turbidity changes, primary screen, E. coli filamentation inducer project, strain DRC41, OD650, 48 h (AID 1152);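 also: E. coli MC1000 strain DRC41 lacking acrAB efflux pump and sulA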; conditions: E. coli DRC41 (acrAB sulA), higher = more signal, called active from +8 up or from −8 down
[12] = small-molecule binders of probe aLefty1, primary screen, biochemical, small-molecule microarray, 635/667 nm fluorescence (AID 1153); conditions: higher = more signal;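 also: score merges spot fluorescence with signal-to-noise ratio from the scanned slide images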
[13] = PSAC antagonists in infected red cells, primary screen, cell-based, P. falciparum Indochina, OD700, 1 h (AID 1154); conditions: P. falciparum Indochina infected RBC osmotic lysis, higher = more signal, called active from +8 up or from −8 down
[14] = PSAC antagonists in infected red cells, primary screen, cell-based, P. falciparum Indochina, OD700, 2 h (AID 1155);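 also: lysis reports solute entry through the parasite surface anion channel PSAC; channel blockers reduce lysis of infected cells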; conditions: P. falciparum Indochina infected erythrocytes, osmotic lysis OD700; higher = more signal, called active from +8 up or from −8 down
[15] = osmotic lysis modulators in infected erythrocytes, primary screen, PSAC antagonist project, cell-based, P. falciparum Indochina, OD700, 3 h (AID 1156); conditions: higher = more signal, called active from +8 up or from −8 down
[16] = PSAC antagonists in infected red cells, primary screen, cell-based, P. falciparum Indochina, OD700, 18 h (AID 1157); conditions: P. falciparum Indochina infected erythrocytes, osmotic lysis OD700, 18 h; higher = more signal, called active from +8 up or from −8 down
[17] = modulators of S6 phosphorylation in cells, primary screen, cell-based, A549, cytoblot, luminescence, serum-stimulated (AID 1158); conditions: A549 phospho-S6 cytoblot, 5 h, higher = more signal;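 also: serum-stimulated A549 lung adenocarcinoma cells; signal is phosphorylated S6 detected by cytoblot immunostaining with HRP secondary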
[18] = target: NADPH oxidase 2 (Homo sapiens) (UniProt P04839); experiment: NOX2-dependent H2O2 signal modulators, primary screen, NOX inhibitor project, cell-based, HEK293-NOX2, PMA-stimulated, Amplex Red fluorescence (AID 1159); conditions: 45 min, higher = more signal, called active from +8 up or from −8 down; also: test concentration not given here
[19] = target: NADPH oxidase 4 (Homo sapiens) (UniProt Q9NPH5); experiment: NOX4-dependent H2O2 signal modulators, primary screen, NOX inhibitor project, cell-based, HEK293-NOX4, tetracycline-induced, Amplex Red fluorescence (AID 1160); conditions: 45 min, higher = more signal, called active from +8 up or from −8 down
[20] = target: NADPH oxidase 5 (Homo sapiens) (UniProt Q96PH1); experiment: NOX5-dependent H2O2 signal modulators, primary screen, NOX inhibitor project, cell-based, HEK293-NOX5, Amplex Red fluorescence (AID 1161); conditions: HEK293-NOX5, ionomycin, 45 min, higher = more signal
Sequence of NADPH oxidase 5 (Homo sapiens) (Q96PH1 whole entry, looked up): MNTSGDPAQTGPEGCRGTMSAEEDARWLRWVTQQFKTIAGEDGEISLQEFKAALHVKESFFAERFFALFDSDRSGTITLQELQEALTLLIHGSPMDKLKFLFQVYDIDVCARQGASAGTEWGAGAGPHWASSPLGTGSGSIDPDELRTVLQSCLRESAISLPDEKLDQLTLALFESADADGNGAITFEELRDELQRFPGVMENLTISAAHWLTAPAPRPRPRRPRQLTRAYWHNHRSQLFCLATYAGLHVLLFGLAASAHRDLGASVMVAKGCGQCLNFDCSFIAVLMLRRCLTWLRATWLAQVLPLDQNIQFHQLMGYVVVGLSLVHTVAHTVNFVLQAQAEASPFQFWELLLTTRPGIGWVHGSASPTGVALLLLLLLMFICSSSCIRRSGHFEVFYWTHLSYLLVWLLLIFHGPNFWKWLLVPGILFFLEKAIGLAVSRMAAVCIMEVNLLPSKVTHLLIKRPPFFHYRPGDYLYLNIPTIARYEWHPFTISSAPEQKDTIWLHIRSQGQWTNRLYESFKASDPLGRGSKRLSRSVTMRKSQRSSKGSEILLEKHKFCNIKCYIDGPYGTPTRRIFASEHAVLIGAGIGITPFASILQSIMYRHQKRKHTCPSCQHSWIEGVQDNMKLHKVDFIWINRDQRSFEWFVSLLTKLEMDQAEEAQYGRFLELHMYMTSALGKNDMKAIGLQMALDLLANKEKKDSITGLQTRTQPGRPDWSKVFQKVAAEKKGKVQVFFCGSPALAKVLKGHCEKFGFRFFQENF

Sequence of Streptavidin (Streptomyces avidinii) (P22629 whole entry, looked up): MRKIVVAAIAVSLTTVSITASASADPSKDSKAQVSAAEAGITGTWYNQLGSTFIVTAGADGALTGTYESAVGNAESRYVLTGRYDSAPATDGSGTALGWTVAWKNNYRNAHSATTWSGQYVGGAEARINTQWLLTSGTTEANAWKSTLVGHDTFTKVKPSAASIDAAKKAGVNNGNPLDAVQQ
Sequence of NADPH oxidase 2 (Homo sapiens) (P04839 whole entry, looked up): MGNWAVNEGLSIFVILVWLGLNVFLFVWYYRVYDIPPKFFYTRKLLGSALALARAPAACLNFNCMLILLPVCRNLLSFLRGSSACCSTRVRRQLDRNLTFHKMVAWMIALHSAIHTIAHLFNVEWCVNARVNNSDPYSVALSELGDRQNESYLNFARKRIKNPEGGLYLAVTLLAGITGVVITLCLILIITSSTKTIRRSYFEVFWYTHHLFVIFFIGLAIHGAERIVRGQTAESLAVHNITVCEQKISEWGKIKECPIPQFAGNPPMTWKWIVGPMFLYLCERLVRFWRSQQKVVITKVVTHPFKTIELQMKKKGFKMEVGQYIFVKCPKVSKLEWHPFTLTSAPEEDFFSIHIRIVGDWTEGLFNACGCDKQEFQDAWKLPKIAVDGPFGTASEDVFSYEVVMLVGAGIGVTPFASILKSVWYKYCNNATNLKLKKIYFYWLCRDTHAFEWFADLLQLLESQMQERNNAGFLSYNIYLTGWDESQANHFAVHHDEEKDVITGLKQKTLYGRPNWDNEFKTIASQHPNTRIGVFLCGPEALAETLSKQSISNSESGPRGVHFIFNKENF
Sequence of NADPH oxidase 4 (Homo sapiens) (Q9NPH5 whole entry, looked up): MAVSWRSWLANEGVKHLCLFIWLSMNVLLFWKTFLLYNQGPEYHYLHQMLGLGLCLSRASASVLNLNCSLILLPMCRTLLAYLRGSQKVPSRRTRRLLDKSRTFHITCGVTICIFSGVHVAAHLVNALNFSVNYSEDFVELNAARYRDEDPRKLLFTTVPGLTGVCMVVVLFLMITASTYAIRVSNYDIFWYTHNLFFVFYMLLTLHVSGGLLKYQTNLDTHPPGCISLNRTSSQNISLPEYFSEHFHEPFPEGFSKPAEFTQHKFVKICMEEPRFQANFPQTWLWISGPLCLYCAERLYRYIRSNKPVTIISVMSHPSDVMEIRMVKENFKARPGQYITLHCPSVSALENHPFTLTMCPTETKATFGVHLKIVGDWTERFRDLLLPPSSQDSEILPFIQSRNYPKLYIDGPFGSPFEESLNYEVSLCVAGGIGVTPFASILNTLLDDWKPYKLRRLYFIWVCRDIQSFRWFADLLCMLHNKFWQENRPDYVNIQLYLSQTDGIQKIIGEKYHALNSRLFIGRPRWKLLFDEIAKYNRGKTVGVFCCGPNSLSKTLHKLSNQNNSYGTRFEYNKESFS
Sequence of Torsin-1A (Homo sapiens) (O14656 whole entry, looked up): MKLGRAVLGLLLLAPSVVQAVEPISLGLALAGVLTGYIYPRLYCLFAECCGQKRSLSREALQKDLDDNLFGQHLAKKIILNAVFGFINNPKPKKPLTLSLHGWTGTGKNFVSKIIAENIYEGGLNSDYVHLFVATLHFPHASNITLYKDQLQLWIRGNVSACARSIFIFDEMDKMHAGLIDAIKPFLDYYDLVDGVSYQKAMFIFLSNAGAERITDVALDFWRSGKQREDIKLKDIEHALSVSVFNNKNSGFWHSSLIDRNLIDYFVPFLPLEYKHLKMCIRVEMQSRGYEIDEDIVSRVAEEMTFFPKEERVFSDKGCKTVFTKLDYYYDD

Compound: COC(=O)CC=C[C@@H](C)[C@@H](C=NOC[C@@H](O)COCc1ccco1)OC
- composite z-score [1]: -0.302
- z-score [2]: 0.545 (inactive)
- z-score [3]: 1.47 (inactive)
- z-score [4]: -1.05 (inactive)
- z-score [5]: -0.252 (inactive)
- composite z-score [6]: 0.457
- composite z-score [7]: -0.214
- composite z-score (Torsin-1A (Homo sapiens) [8]): 3.02
- composite z-score (Torsin-1A (Homo sapiens) [9]): 2.69
- composite z-score [10]: 1.99
- z-score [11]: 0.245 (inactive)
- composite z-score [12]: -0.202
- z-score [13]: 0.202 (inactive)
- z-score [14]: 0.322 (inactive)
- z-score [15]: -0.0838 (inactive)
- z-score [16]: 0.145 (inactive)
- z-score [17]: 0.564
- z-score [18]: -0.499 (inactive)
- z-score [19]: 0.024 (inactive)
- z-score [20]: 0.403

Compound: CC(CCN1CCc2nc(-c3ccccc3)c(-c3ccccc3)cc2C1)=NOC(C)CN1CCCc2nc(C)c(C)cc21 (stereo not given)
- composite z-score [1]: 0.281
- z-score [2]: -1.33 (inactive)
- z-score [3]: 0.25 (inactive)
- z-score [4]: 0.894 (inactive)
- z-score [5]: -0.0977 (inactive)
- composite z-score [6]: 0.808
- composite z-score [7]: 0.0785
- composite z-score (Torsin-1A (Homo sapiens) [8]): 0.373
- composite z-score (Torsin-1A (Homo sapiens) [9]): 0.432
- composite z-score [10]: 0.667
- z-score [11]: -0.115 (inactive)
- composite z-score [12]: 0.0956
- z-score [13]: 3.04 (inactive)
- z-score [14]: 0.494 (inactive)
- z-score [15]: 0.959 (inactive)
- z-score [16]: 0.268 (inactive)
- z-score [17]: -0.56
- z-score [18]: -5.56 (inactive)
- z-score [19]: -0.946 (inactive)
- z-score [20]: -3.15

Compound: COC(=O)[C@H](C)NC(=O)CCC1CC(OC(=O)NCCc2ccc(F)cc2)CC2(CCCC(COC(=O)NCC3CCCCC3)O2)O1 (stereo not given in full)
- composite z-score [1]: 0.374
- z-score [2]: -2.59 (inactive)
- z-score [3]: 0.0852 (inactive)
- z-score [4]: 0.819 (inactive)
- z-score [5]: 0.676 (inactive)
- composite z-score [6]: 0.915
- composite z-score [7]: -0.0963
- composite z-score (Torsin-1A (Homo sapiens) [8]): -0.0051
- composite z-score (Torsin-1A (Homo sapiens) [9]): 0.348
- composite z-score [10]: 0.886
- z-score [11]: -0.56 (inactive)
- composite z-score [12]: -0.0464
- z-score [13]: 0.731 (inactive)
- z-score [14]: -0.391 (inactive)
- z-score [15]: 0.701 (inactive)
- z-score [16]: -0.957 (inactive)
- z-score [17]: 1.77
- z-score [18]: -0.763 (inactive)
- z-score [19]: -1.47 (inactive)
- z-score [20]: -1.68

Compound: CC(C)CN1CCc2nc(-c3ccccc3)c3c(c2C1)CO[C@@H](C)C3
- composite z-score [1]: 0.379
- z-score [2]: -0.718 (inactive)
- z-score [3]: -0.876 (inactive)
- z-score [4]: 9.42 (active)
- z-score [5]: -1.44 (inactive)
- composite z-score [6]: 0.235
- composite z-score [7]: 0.115
- composite z-score (Torsin-1A (Homo sapiens) [8]): 0.0937
- composite z-score (Torsin-1A (Homo sapiens) [9]): 0.571
- composite z-score [10]: 0.421
- z-score [11]: 0.696 (inactive)
- composite z-score [12]: 0.123
- z-score [13]: 1.56 (inactive)
- z-score [14]: 0.711 (inactive)
- z-score [15]: 0.61 (inactive)
- z-score [16]: 0.615 (inactive)
- z-score [17]: 0.418
- z-score [18]: 2.18 (inactive)
- z-score [19]: -2.08 (inactive)
- z-score [20]: 0.551

Compound: CC(C)=NOC(C)CN1CCCCc2nc(C)c(C)cc21 (stereo not given)
- composite z-score [1]: 0.243
- z-score [2]: 0.479 (inactive)
- z-score [3]: 0.282 (inactive)
- z-score [4]: -0.236 (inactive)
- z-score [5]: 0.0266 (inactive)
- composite z-score [6]: -0.28
- composite z-score [7]: 0.0314
- composite z-score (Torsin-1A (Homo sapiens) [8]): 0.765
- composite z-score (Torsin-1A (Homo sapiens) [9]): 0.346
- composite z-score [10]: 0.681
- z-score [11]: -0.866 (inactive)
- composite z-score [12]: -0.145
- z-score [13]: -0.147 (inactive)
- z-score [14]: -0.16 (inactive)
- z-score [15]: -0.565 (inactive)
- z-score [16]: 0.195 (inactive)
- z-score [17]: -0.618
- z-score [18]: -0.0962 (inactive)
- z-score [19]: -0.278 (inactive)
- z-score [20]: -0.417

Compound: CC(=O)OC[C@H]1O[C@@H](ON=C(C)CCC(=O)OC[C@H]2O[C@H](C#Cc3ccccc3)C=C[C@@H]2Oc2ccc(C)cc2)[C@H](OC(C)=O)[C@@H](OC(C)=O)[C@@H]1OC(C)=O
- composite z-score [1]: 0.428
- z-score [2]: -1.1 (inactive)
- z-score [3]: -0.238 (inactive)
- z-score [4]: 2.19 (inactive)
- z-score [5]: 0.725 (inactive)
- composite z-score [6]: 0.29
- composite z-score [7]: -0.082
- composite z-score (Torsin-1A (Homo sapiens) [8]): 0.513
- composite z-score (Torsin-1A (Homo sapiens) [9]): 0.461
- composite z-score [10]: 1.19
- z-score [11]: -0.446 (inactive)
- composite z-score [12]: -0.265
- z-score [13]: 2.56 (inactive)
- z-score [14]: 1.11 (inactive)
- z-score [15]: 0.63 (inactive)
- z-score [16]: 0.612 (inactive)
- z-score [17]: -0.635
- z-score [18]: 1.04 (inactive)
- z-score [19]: 1.2 (inactive)
- z-score [20]: 1.38

Compound: CC(=O)OC[C@H]1O[C@H](CC=NO[C@@H](C)c2cn([C@H](CO)Cc3ccccc3)nn2)C=C[C@@H]1OC(C)=O
- composite z-score [1]: 0.0065
- z-score [2]: -2.35 (inactive)
- z-score [3]: -0.902 (inactive)
- z-score [4]: 1.67 (inactive)
- z-score [5]: 0.114 (inactive)
- composite z-score [6]: 0.777
- composite z-score [7]: -0.0963
- composite z-score (Torsin-1A (Homo sapiens) [8]): 0.542
- composite z-score (Torsin-1A (Homo sapiens) [9]): 0.692
- composite z-score [10]: 0.911
- z-score [11]: -0.89 (inactive)
- composite z-score [12]: -0.196
- z-score [13]: -0.719 (inactive)
- z-score [14]: -0.429 (inactive)
- z-score [15]: 0.656 (inactive)
- z-score [16]: -1.23 (inactive)
- z-score [17]: 0.703
- z-score [18]: -2.05 (inactive)
- z-score [19]: -2.01 (inactive)
- z-score [20]: -1.41

Compound: O=C1[C@H]2[C@H]3[C@H](O)[C@H](O)CC(=NO[C@@H]4O[C@H](CO)[C@@H](O)[C@H](O)[C@H]4O)[C@H]3CC[C@H]2C(=O)N1c1ccc(F)cc1F
- composite z-score [1]: 0.0816
- z-score [2]: -1.9 (inactive)
- z-score [3]: 1.42 (inactive)
- z-score [4]: -0.837 (inactive)
- z-score [5]: -0.0522 (inactive)
- composite z-score [6]: -0.695
- composite z-score [7]: -0.0774
- composite z-score (Torsin-1A (Homo sapiens) [8]): 0.835
- composite z-score (Torsin-1A (Homo sapiens) [9]): 0.189
- composite z-score [10]: -0.704
- z-score [11]: -0.205 (inactive)
- composite z-score [12]: 0.0865
- z-score [13]: 2.95 (inactive)
- z-score [14]: 0.454 (inactive)
- z-score [15]: 0.887 (inactive)
- z-score [16]: 0.159 (inactive)
- z-score [17]: -0.56
- z-score [18]: -0.307 (inactive)
- z-score [19]: 0.73 (inactive)
- z-score [20]: 0.667
